From PubChem BioAssay (NCI)
Compounds without any hit were thinned out: in the full panel of roughly 79,000, 15% have a hit. Unmarked numbers belong to inactive results. Activity calls are given as the source filed them. Cut-off read from the data, not from the text of the source: active = growth inhibition above about 70%; inactive = the rest.

Legend:
[1] = NCI Yeast Anticancer Drug Screen. Data for the rad50 strain (AID 155);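 note: 0% = growth of vehicle-only cultures of the same strain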; settings: S. cerevisiae rad50 strain growth inhibition, hits give high values
Procedure, shortened: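 Vehicle-treated cultures provide the reference for the growth inhibition reported for compound-exposed, repair-deficient yeast.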

[2] = NCI Yeast Anticancer Drug Screen. Data for the mec2-1 strain (AID 157); settings: S. cerevisiae mec2-1 strain, hits give high values
Procedure, shortened: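 Vehicle-treated cultures served as reference for growth inhibition of compound-exposed mec2-1 yeast.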

[3] = NCI Yeast Anticancer Drug Screen. Data for the sgs1 mgt1 strain (AID 161);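 note: 0% = growth of cultures given vehicle only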; settings: S. cerevisiae sgs1 mgt1 strain, hits give high values
Procedure, shortened: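 Inhibition of yeast growth, normalised to vehicle-treated controls, is reported for a strain bearing genetic alterations in DNA damage repair.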

[4] = NCI Yeast Anticancer Drug Screen. Data for the cln2 rad14 strain (AID 165);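 note: 0% = growth equal to vehicle treated cultures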; settings: S. cerevisiae cln2 rad14 strain, hits give high values
Procedure, shortened: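 Each compound was tested on cln2 rad14 yeast. Inhibition of growth was calculated against vehicle-exposed controls.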

[5] = NCI Yeast Anticancer Drug Screen. Data for the bub3 strain (AID 167); settings: S. cerevisiae bub3 mutant strain, hits give high values
Procedure, shortened: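 Mutant yeast screening strain plus compound; vehicle-treated cultures serve as the 0% inhibition reference.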

[6] = NCI Yeast Anticancer Drug Screen. Data for the mlh1 rad18 strain (AID 175); settings: S. cerevisiae mlh1 rad18 strain growth inhibition, hits give high values
Procedure, shortened: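 Vehicle-treated cultures served as the reference for growth inhibition in a yeast strain carrying DNA damage repair alterations exposed to each compound.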

[7] = at 5.0 µM (retest, dose inferred, filed as 0.5)
[8] = at 50.0 µM (retest, dose inferred, filed as 5.0)

Structure (SMILES) | growth inhibition [1, 7] | growth inhibition [1, 8] | growth inhibition ([1]; at 50.0 µM) | growth inhibition [2, 7] | growth inhibition [2, 8] | growth inhibition ([2]; at 50.0 µM) | growth inhibition [3, 7] | growth inhibition [3, 8] | growth inhibition ([3]; at 50.0 µM) | growth inhibition [4, 7] | growth inhibition [4, 8] | growth inhibition ([4]; at 50.0 µM) | growth inhibition [5, 7] | growth inhibition [5, 8] | growth inhibition ([5]; at 50.0 µM) | growth inhibition [6, 7] | growth inhibition [6, 8] | growth inhibition ([6]; at 50.0 µM)
CC/C(=C(\CC)c1ccc(O)c(CN(C)C)c1)c1ccc(OC)cc1 | 9% | 87% (active) | 98.5% (active) | 9% | 84% (active) | 86.3% (active) | 12% | 99% (active) | 99.6% (active) | 0% | 98% (active) | 97.8% (active) | -28% | 95% (active) | 94.8% (active) | 3% | 98% (active) | 98.6% (active)
CCCCCCN(CCCCCC)CCC(=O)c1ccc2cc(Br)c3ccccc3c2c1 | 26% | 85% (active) | 98.6% (active) | 38% | 95% (active) | 98.6% (active) | 75% (active) | 94% (active) | 97.9% (active) | 8% | 87% (active) | 96.8% (active) | 20% | 92% (active) | 98.6% (active) | 43% | 84% (active) | 97.7% (active)
CCN(CC)C(=S)N/N=C/c1cc([N+](=O)[O-])ccc1O | -21% | 63% | 37% | 15% | 88% (active) | 79.8% (active) | 36% | 87% (active) | 54.4% | -3% | 66% | 59% | 16% | 76% (active) | 56.5% | 12% | 80% (active) | 14.8%
O=C(CCN(Cc1ccccc1)Cc1ccccc1)c1ccc2ccccc2c1 | 30% | 55% | 76.2% (active) | 28% | 58% | 55.6% | 59% | 89% (active) | 90.6% (active) | 33% | 61% | 83.8% (active) | 45% | 69% | 60.1% | 35% | 68% | 81.4% (active)
C/C(=N\NC(=S)NCc1ccccc1)c1nccnc1C | 23% | 98% (active) | 90.9% (active) | 19% | 99% (active) | 89% (active) | 35% | 99% (active) | 82.9% (active) | 35% | 98% (active) | 85.9% (active) | 52% | 99% (active) | 83.3% (active) | 27% | 98% (active) | 91.7% (active)
CN1C=CC(C(O)(c2ccccc2)c2ccccc2)CC1 (stereo not given) | -2% | 1% | 1.25% | -6% | 8% | 19.3% | 2% | 0% | 10% | -5% | 4% | 51.6% | -5% | -3% | 16.7% | -4% | 5% | 22.8%
O=Cc1ccc(O)c2ccccc12 | -3% | 66% | 63.2% | 1% | 47% | 76.6% (active) | -9% | 85% (active) | 75.6% (active) | 1% | 23% | 32.8% | -1% | 78% (active) | 48% | -5% | 88% (active) | 64.5%
Cc1ccc(S(=O)(=O)Nc2ccc3c(c2)C(=O)c2ccccc2-3)cc1 | 14% | 90% (active) | 91.7% (active) | 6% | 93% (active) | 91.4% (active) | 7% | 95% (active) | 91.3% (active) | -5% | 89% (active) | 58.5% | 6% | 94% (active) | 93.7% (active) | 17% | 94% (active) | 84.9% (active)
COc1cc(NS(C)(=O)=O)ccc1Nc1c2ccccc2nc2ccccc12 | 67% | 85% (active) | 83.5% (active) | -5% | 57% | 42.5% | 9% | 44% | 37.2% | 15% | 32% | 20.8% | 14% | 24% | 11.1% | 9% | 38% | 32.9%
CS(=O)(=O)c1snc(N)c1C#N | 11% | 73% (active) | 40.9% | 23% | 85% (active) | 47.5% | 17% | 80% (active) | 50.6% | 6% | 61% | -10.1% | 29% | 89% (active) | -9.75% | 18% | 85% (active) | 68.4%
